A selection: hits, their analogues and other compounds. The true share with any hit is near 5.4%.
HPGD block: inhibitors of human 15-hydroxyprostaglandin dehydrogenase (HPGD); P15428; purified HPGD, NADH fluorescence kinetic, PGE2 substrate; Potency, µM, inactives show top-dose activity change, negative = inhibition, usual class: inhibitors; 4.3% of 150,000 active; active = well fitted inhibition curve with a large enough effect, not every such curve was filed as active; inconclusive = small, poorly fitted or top-dose-only effect, or another doubt; inactive = no such curve, though single readings can be large or run the other way; note: potency is the fitted concentration of half-maximal effect
Target sequence (P15428 whole entry, looked up): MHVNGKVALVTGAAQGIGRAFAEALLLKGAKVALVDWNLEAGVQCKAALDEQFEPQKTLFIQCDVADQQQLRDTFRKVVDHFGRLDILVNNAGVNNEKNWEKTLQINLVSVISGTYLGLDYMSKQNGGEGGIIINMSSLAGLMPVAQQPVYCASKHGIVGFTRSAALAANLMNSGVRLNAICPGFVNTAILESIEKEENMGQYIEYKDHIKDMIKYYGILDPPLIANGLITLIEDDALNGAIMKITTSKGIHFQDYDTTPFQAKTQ
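NADH formation kinetics: reaction with 30 uM PGE2 and 1 mM NAD+ (final), 20 nM enzyme, Tris-HCl pH 8 with Tween 20, after 15 min compound preincubation at room temperature. Fluorescence change, last versus first of five reads.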
IMPase Li cell: cell-permeable IMPase inhibitors with lithium potentiation; CHO-M1 cells, IP1 TR-FRET (IP-One), carbachol + lithium; Potency, µM (series often up to 59.4 µM), for inactives: top-dose activity, negative = IMPase inhibition, hits mostly inhibitors; 0.35% of 210,000 active;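 note: IP1 builds up when IMPase is blocked and the TR-FRET signal falls; potency is the fitted concentration of half-maximal effect; plate controls were basal vehicle for no effect and high inhibitor control for full effect; nearly all actives have a fitted effect of over 50% in size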
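Test compounds were applied to CHO-M1 cells previously cultured for 16–30 h at 2000 per well. A small lithium amount accompanied them; after 30 min at 37C, IP1 was quantified by TR-FRET.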
ALOX15B inhib: blocks human 15-lipoxygenase 2 activity; O15296; purified 15hLO-2, xylenol orange hydroperoxide absorbance; Potency, µM (series often up to 57.1 µM), inactives show at the top dose activity change, negative = inhibition, actives largely listed as inhibitors; 0.56% of 110,000 active; AID 881; note: potency is the fitted concentration of half-maximal effect; nearly all actives have a fitted effect of over 60% in size
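Screening format was qHTS against 50 nM purified 15hLO-2 in Hepes pH 7.5 with detergent. Activity follows hydroperoxide formation from 45 uM arachidonic acid, measured as 573:405 nm absorbance ratio of the ferric-xylenol orange complex.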
IMPase cell inh: IMPase inhibition in cells. inhibition (IP1 accumulation), % at 46.1 µM. CHO-M1 cells, IP1 accumulation, HTRF TR-FRET ratio. P97697. 120,000 tested, under 10 active; active = well fitted curve in the direction sought with a large enough effect in the signal ratio, not every such curve was filed as active; inconclusive = small, poorly fitted or top-dose-only effect, or a change in a side signal; inactive = no such curve, though single readings can be large or run the other way; the % refers to the signal ratio;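 note: cells stimulated with carbachol in lithium chloride buffer; plate controls were DMSO basal wells for no effect and reference inhibitor wells for full effect; higher means more IMPase inhibition seen as more IP1 and lower FRET ratio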
Target sequence (P97697 whole entry, looked up): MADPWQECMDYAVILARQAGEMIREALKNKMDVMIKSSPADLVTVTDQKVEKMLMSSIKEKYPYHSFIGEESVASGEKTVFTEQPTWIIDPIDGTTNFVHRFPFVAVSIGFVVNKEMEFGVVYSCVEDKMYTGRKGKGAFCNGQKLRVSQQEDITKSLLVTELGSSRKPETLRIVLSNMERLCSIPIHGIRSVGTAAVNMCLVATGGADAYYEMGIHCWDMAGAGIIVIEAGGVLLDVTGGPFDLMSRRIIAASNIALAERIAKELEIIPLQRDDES
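CHO-M1, 2000 cells/well, cultured 16–30 h; cpd up to 46 uM; carbachol (50 uM solution, stimulation buffer w/ 50 mM LiCl, pH 7.4), 30 min 37C; IP-One TR-FRET, 10 min RT; Ex 320/Em 665, 620; Hill-fit AC50.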
PNC inhibitor: blocks assembly of the perinucleolar compartment | activity change (PNC), negative = inhibition, % at 10 µM | 3.1% of 140,000 active | PC3M PTB-GFP, PNC prevalence imaging, 16 h; active compounds read low;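 active = readout at or below -70, meaning at least 70% loss of cells showing the perinucleolar compartment, a nuclear body marking cancer cells; inconclusive = readout between -30 and a set limit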;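 note: plate controls were DMSO wells for no effect and camptothecin positive control wells for full effect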
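Read-out is percentage of cells bearing a perinucleolar compartment, from automated 20x imaging of fixed, Hoechst-stained PC3M PTB-GFP cells. Cells were seeded 4 h, then exposed 16 h to compound (23 nl of library stock) in duplicate plates.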
ALOX12 inhib: 12-hLO (ALOX12) enzyme inhibition; P18054; purified 12-hLO, xylenol orange hydroperoxide absorbance; Potency, µM (series often up to 57.1 µM), for the others: top-dose activity change, negative = inhibition, hits mostly inhibitors; 0.12% of 150,000 active; AID 1452; note: potency is the fitted concentration of half-maximal effect; nearly all actives have a fitted effect of over 55% in size
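Hydroperoxide formation by human 12-lipoxygenase from 40 uM arachidonic acid was followed colorimetrically via ferric-xylenol orange complex, using the 573/405 nm absorbance ratio. Enzyme concentration was 150 nM, with 30 min reaction at room temperature.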
Starred values were filed as active, the others as inactive; u = inconclusive; x = no result shown; ! = a repeat was not active; [ ] = another dose, or the depositor's remark. Unless noted, calls come from the whole dose curve; as a rule, active = well fitted curve in the direction sought with a large enough effect; inconclusive = small, poorly fitted or top-dose-only effect, or another doubt; inactive = no such curve, though single readings can be large; an effect the other way counts as inactive or inconclusive. Unless noted, % is set by controls: 0 for no effect and ±100 for the full control effect.

SMILES | HPGD block | IMPase Li cell | ALOX15B inhib | IMPase cell inh | PNC inhibitor | ALOX12 inhib
Cc1ccc(NNC(=O)C(=O)N2CCCCC2)cc1 | -2% | -1% | x | 8 | -90* | 1%
CCOC(=O)Cc1csc(SCC(=O)NC2CCCC(C)C2C)n1 (stereo not given) | 25µM* | 15% | x | 10 | u | 2%
CC(C)(C)OC(=O)NCCc1nnc(SCc2ccccc2Cl)o1 | -8% | 9%[38.3 µM] | 3% | -9 | 7 | -4%
O=C(O)Cn1nnc(-c2cccs2)n1 | -28% | -9%[38.3 µM] | 1% | 5 | 10 | -6%
S=c1[nH]nc(-c2cc(-c3ccco3)[nH]n2)n1-c1ccccc1 | 20µM* | -19%[38.3 µM] | -7% | -8 | 61 | -2%
c1ccc(-c2cnn3c(-c4ccccc4)c(-c4ccccc4)nc3n2)cc1 | 20µM* | 2% | x | u | 23 | -6%
CCC(C)n1c(-c2cccc(S(=O)(=O)N(CC)CC)c2)n[nH]c1=S (stereo not given) | x | 3% | x | x | x | x
COc1ccc(-c2c(C#N)c(N)nc3c2CCC3)cc1 | x | 5% | x | x | x | x
COc1ccccc1Oc1nc2c(C)cccn2c(=O)c1/C=C(\C#N)c1nc2ccccc2[nH]1 | x | x | x | -4 | x | x
Cc1ccccc1NS(=O)(=O)c1cccc(-c2nnc(-c3ccccc3)o2)c1 | u | 9%[38.3 µM] | -11% | 5 | -5 | -11%
O=C(COC(=O)CCSc1ccccc1)NCc1ccccc1Cl | 18µM* | -3% | x | 15 | 29 | 3%
Oc1ccccc1/C=N/Nc1nccnc1Cl | -4% | 37%[38.3 µM] | 33% | -1 | -88* | -18%
Oc1ccc(CN2CCN(c3ccccc3)CC2)c2cccnc12 | -13% | 3% | x | 7 | -100* | -7%
CNc1cc([N+](=O)[O-])ccc1N/C=C/C(=O)c1cccs1 | -17% | 1% | x | 1[0.0738 µM] | 51 | -9%
CCCc1nnc(SCc2ccc(OC)cc2)n1N | 18µM* | -3%[38.3 µM] | 11% | 11 | 29 | 5%
Cc1ccc(OCc2n[nH]c(=S)n2Cc2ccccc2)cc1 | x | 17% | x | x | x | x
Cc1cccc(N2C(=O)CC(Sc3nnc(C)s3)C2=O)c1 (stereo not given) | 25µM* | 1% | x | 13 | -7 | -5%
CCCS(=O)(=O)O | 0% | -3% | -3%[11.4 µM] | x | x | 4%[11.4 µM]
CCOC(=O)Cc1nnc(NC(=O)CSc2nnc3c4ccccc4n(C(C)C)c3n2)s1 | u | u | 18%[2.29 µM] | u | -17 | -2%
CCN(CC)C(=O)c1c(NC(=O)c2ccccc2F)sc2c1CCC(C(C)(C)C)C2 (stereo not given) | x | x | x | 2 | x | x
CCc1nn2c(=O)c(S(=O)(=O)Nc3ccc(C)c(C)c3)c(C)nc2s1 | x | x | x | 3 | x | x
CCN(CC)CCCN1C=C2C(=O)C(C)(OC(=O)c3cccs3)C(=O)C=C2C=C1CCCC(=O)OC (stereo not given) | -1% | -1% | x | x | x | 0%[11.4 µM]
CC(C)c1nc2sc3c(=O)[nH]c(=S)[nH]c3c2c2c1CCC2 | 16µM* | u | x | x | 42 | -11%
COc1ccc(C(=O)c2ccccc2)c(O)c1 | 16µM*! | 11%[38.3 µM] | 9%[2.29 µM] | -2 | -16 | -5%
O=C(Nc1ccc(Cl)cc1)N1CCCN(Cc2ccccc2F)C1 | 13µM* | -6%[38.3 µM] | 20% | 2 | -10 | -8%
SMILES | HPGD block | IMPase Li cell | ALOX15B inhib | IMPase cell inh | PNC inhibitor | ALOX12 inhib
CCCC(=O)c1ccc(-c2ccccc2)cc1 | 7.1µM* | -3% | 0% | 2 | 37 | -5%
S=C(Cc1cccnc1)N1CCOCC1 | 22µM* | -6% | x | x | -14 | -1%
O=C(CC(NC(=O)c1ccccc1Cl)c1ccccc1)NCCc1ccc(Cl)cc1 (stereo not given) | -3% | 0% | x | -1 | -108* | 2%
CC(=O)Nc1ccc(S(=O)(=O)N(C2=NCC(C)S2)c2ccccc2)cc1 (stereo not given) | -16% | 3% | x | -4 | 280 | -2%
O=C(NCCOC(=O)C1COc2ccccc2O1)C1COc2ccccc2O1 (stereo not given) | -6% | 5%[38.3 µM] | 4%[2.29 µM] | 3 | -17 | -1%
COc1ccc(S(=O)(=O)N2CCC(C(=O)N3CCCCC3)CC2)cc1Cl | 16µM* | 27%[38.3 µM] | -2% | -2 | 61 | 2%
CSc1nsc(/C=C/Nc2ccc(C)cc2)c1C#N | 14µM* | -16%[38.3 µM] | u | -5 | -11 | -30%
N#Cc1c(SCC(N)=O)nsc1SCc1ccc(Cl)cc1 | -13% | 22%[38.3 µM] | -1% | 11 | -83* | -8%
CSc1cccc(NC(=O)COc2ccccc2)c1 | 18µM* | 4%[38.3 µM] | 1% | 8 | -10 | 2%
CC(C)CCOCc1nc2sc3c(c2c(=O)[nH]1)CCC(C)C3 (stereo not given) | u | 7%[38.3 µM] | -1% | 3 | -13 | -8%
N#Cc1ccccc1OCCOCCNC1CCCC1 | 6% | 7% | x | x | u | -1%
CC(=O)NCc1nnc2c3ccccc3c(-c3ccccc3)nn12 | x | 3% | x | x | x | x
COc1ccccc1-c1nnc(Nc2nc3c(OC)cccc3s2)o1 | u | u | x | 0 | -87* | 0%
CC1CCCCN1c1nnc(N)s1 (stereo not given) | u | -10%[38.3 µM] | 5% | 1 | -3 | -4%
COc1ccccc1NS(=O)(=O)c1cccc(NC(=O)Nc2cccc(Cl)c2)c1 | -21% | -15% | x | x | -86* | u
CC(C)(C)c1ccc(OCC2CO2)cc1 (stereo not given) | -12% | -11% | -3% | x | x | -4%
CC(C)(C)CC(=O)Nc1nnc(-c2cccs2)s1 | u | 11µM* | -6%[11.4 µM] | -13[1.84 µM] | u | 2%
CCCn1c(SCC(=O)N2c3ccc(F)cc3CCC2C)nnc1-c1ccccn1 (stereo not given) | -10% | 16% | x | -6 | -119* | -3%
N#Cc1ccc(N=c2ssnc2Cl)cc1 | 2µM* | 7%[38.3 µM] | x | 3 | u | -5%
C[N+](C)(C)CCC(=O)c1cccc2ccccc12 | 14µM* | 24% | u | 5 | x | -24%
O=c1cc(-c2ccccc2Cl)oc2cc(O)cc(O)c12 | 18µM* | 1% | x | x | -15 | -6%
Nc1ccc(Cl)cc1Cl | -3% | -15% | 3% | x | x | -9%
O=C(CN1CCN(Cc2ccccc2Cl)C1=O)NC1CCCCCC1 | -2% | 18%[38.3 µM] | 3% | -6 | 18 | 2%

Screening results: PubChem, National Center for Advancing Translational Sciences (NCATS)
